PubChem BioAssay (NCI)
The panel holds about 83,000 compounds, 20% with a hit somewhere; the sample as a whole holds those more often.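 How to read the values: 0–100, growth inhibition (40 = 60% inhibited); 0, no net growth; -100 to 0, cell death (-40 = 40% of starting cells died; -100 = all dead).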 Unmarked numbers belong to inactive results. The source made the active and inactive calls. The calls were made as follows: active = growth percent below 10; inactive = the rest.

Experiments:
Test in all cases: NCI-60 one-dose screen, 48 h (100 = growth as untreated, 0 = no growth, -100 = all killed)
Conditions in all cases: 10 µM unless noted
RPMI-8226 leukemia = test system: RPMI-8226 leukemia
OVCAR-8 ovarian = test system: OVCAR-8 ovarian
OVCAR-5 ovarian = test system: OVCAR-5 ovarian
OVCAR-4 ovarian = test system: OVCAR-4 ovarian
SK-OV-3 ovarian = test system: SK-OV-3 ovarian
IGROV1 ovarian = test system: IGROV1 ovarian
NCI/ADR-RES ovarian = test system: NCI/ADR-RES ovarian
T-47D breast = test system: T-47D breast
BT-549 breast = test system: BT-549 breast
MDA-MB-435 melanoma = test system: MDA-MB-435 melanoma
SW-620 colon = test system: SW-620 colon
MCF7 breast = test system: MCF7 breast
HCT-116 colon = test system: HCT-116 colon
HCC-2998 colon = test system: HCC-2998 colon
KM12 colon = test system: KM12 colon
OVCAR-3 ovarian = test system: OVCAR-3 ovarian
HS 578T breast = test system: HS 578T breast

Row | SMILES | growth (RPMI-8226 leukemia) | growth (OVCAR-8 ovarian) | growth (OVCAR-5 ovarian) [%] | growth (OVCAR-4 ovarian) [%] | growth (SK-OV-3 ovarian) [%] | growth (IGROV1 ovarian) | growth (NCI/ADR-RES ovarian) | growth (T-47D breast) | growth (BT-549 breast) | growth (MDA-MB-435 melanoma) | growth (SW-620 colon) | growth (MCF7 breast) | growth (HCT-116 colon) | growth (HCC-2998 colon) | growth (KM12 colon) | growth (OVCAR-3 ovarian) | growth (HS 578T breast)
1 | NC(N)=Nc1nc2ccccc2o1 | 58.2% | 110% | 110 | 110 | 107 | 102% | 95.1% | 98.3% | 89.9% | 122% | 95.7% | 96.8% | 95.5% | 82.5% | 95.9% |  | 
2 | Cc1ccc2ccccc2c1C[n+]1ccccc1 | 80.9% | 91.7% | 116 | 91.5 |  | 101% | 104% | 109% | 79.8% | 102% | 99.7% | 93.9% | 101% | 95.2% | 87.8% | 102% | 95.1%
3 | O=C(c1ccccc1)c1c(/C=C/c2ccccc2)c2ccccc2[nH]c1=O | 94.6% |  | 90.4 | 97.7 | 102 | 95.4% | 97.5% | 93.5% | 92.4% | 98.2% | 101% | 97.3% | 100% | 111% | 96% | 97.6% | 88.7%
4 | COc1ccc(NC(=O)c2cc(OC)c(OC)c(OC)c2)cc1O |  | 57.6% | 83.4 | 57.4 | 29.1 | 54.7% | 13.2% | 42.5% | 45.5% |  | 28.1% | 24% | 33.4% |  | 22.9% | -27.6% (active) | -10.2% (active)
5 | CN(C[C@H]1Cc2c(cccc2N2CCN(c3ncccn3)CC2)CN1)[C@H]1CCCc2cccnc21 | 27.1% | 30% | 52.8 | 52.9 |  | 37.1% | 9.46% (active) | 26.1% | 56.9% | 40.7% | 31.3% | 15.6% | 19.6% | 53.9% | 43.5% | 34% | 73.1%
6 | Cc1ccc(-c2nc(C#N)c(S(=O)(=O)n3nc(-c4ccccc4)cc3N)o2)cc1 |  | 90.4% | 106 | 114 | 94.8 | 101% | 94.9% | 18.2% | 96.8% | 100% | 31.8% | 79.5% | 63% | 112% | 107% |  | 95.6%
7 | COc1ccc(C2C=C(c3ccc(OC)c(OC)c3)N=C3SC=C(C)N32)c(Br)c1 (stereo not given) | 102% |  | 92.8 | 99.6 | 107 | 105% | 113% | 98.3% | 99% | 110% | 109% | 94.5% | 105% | 110% | 107% | 112% | 116%
8 | COc1cc(Nc2nc(N[C@H]3CCCC[C@@H]3N)nc3cc[nH]c(=O)c23)cc(OC)c1 | 25% | 14.5% | 22.2 |  | 24.1 | 8.81% (active) | 100% | 83.6% | -27% (active) | 33.4% | 14.2% |  | 7.88% (active) | 32.1% | 7.39% (active) | 70.4% | 53.6%
9 | COP(=O)(OC)/C(=N\NS(=O)(=O)c1ccc(C)cc1)c1ccccc1 | 109% | 106% | 91 |  | 91.7 |  | 95.8% | 94.7% | 125% | 106% | 105% | 88.6% | 103% | 102% | 103% | 103% | 123%
10 | C=C1C(=O)O[C@H]2[C@H]1CC/C(COC(=O)NCc1ccccc1OC)=C\CC[C@@]1(C)O[C@@H]21 | 25.7% | 10.5% | 73 | 41.7 | 85.8 |  | 86% | 31.5% | 26.7% | 44.4% | 0.256% (active) |  | -26.1% (active) | 93.9% | 62.3% | -1.44% (active) | 40.1%
11 | COc1ccc(-c2nc3sccn3c2/C=C/C(=O)c2cc(F)cc(F)c2)cc1 | 6.15% (active) | 80.7% | 102 | 66.2 | 75.3 |  | 78% | 40.5% | 127% | 94.2% | 53.9% | 20.3% | 53.7% | 51.3% | 84.3% | 54.7% | 75.1%
12 | COc1ccc(-c2c(N)n[nH]c2-c2cc(OC)c(OC)c(OC)c2)cc1 | 27% |  | 37.5 | 47.7 | 15.4 | 26.9% | -20.2% (active) | 75.1% | 50.9% | -40.7% (active) | 21% | 23% | 9.76% (active) | -2.65% (active) | 14% | -36.1% (active) | -8.33% (active)
13 | COc1ccc2c(c1)cn1c3ccc(OC)cc3[nH]c(=O)c21 | -37.8% (active) | -47.4% (active) | 21.3 | 40.4 | 22.5 | -54% (active) | -2.47% (active) | -32.2% (active) | -0.958% (active) | -80% (active) | -38.9% (active) | -47.5% (active) | -75.8% (active) | -68.5% (active) | -61.7% (active) |  | 
